# SW480 rereplic: inducers of DNA re-replication in SW480 colon cancer cells; AID 624297; SW480 DNA re-replication, Hoechst DNA content imaging, 48 h; Potency, µM (highest dose often 46.1 µM), most hits filed as activators; actives 1.8% (n = 340,000); note: nearly all actives have a fitted effect of over 55% in size
#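 Image-based read-out: total Hoechst fluorescence of nuclei (405 nm excitation, 500-530 nm emission), with hits raising the fraction of high-intensity nuclei. SW480 colon cells incubated 48 hr with compounds at 37 C.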
# Gal4-VP16 FLuc: inhibits Gal4-VP16 luciferase reporter, ROR gamma counter-screen; AID 2546; Drosophila S2 Gal4-VP16 UAS-luciferase, luminescence, 20 h; actives 3.5% (n = 310,000); Potency, µM (top dose mostly 53.6 µM), hits mostly inhibitors;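 note: Gal4-VP16 expression switched on by copper sulfate through the metallothionein promoter; nearly all actives have a fitted effect of over 50% in size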
# ELG1 DNA repair: blocks ELG1-dependent DNA repair in HEK293T cells | HEK293T ELG1-luciferase reporter, luminescence, 16 h; DNA damage induced by 5-fluorouridine | Potency, µM (doses to about 46.1 µM), hits mostly inhibitors | actives 2.3% (n = 330,000); note: nearly all actives have a fitted effect of over 55% in size
#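 Step one: seed 2,000 cells per well. Step two: pin-transfer compound or DMSO alongside 5-fluorouridine. Step three: incubate 16 hr, 37 °C, 5% CO2. Step four: add ONE-Glo, wait 30 min, read luminescence.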
# RORgamma inh: ROR gamma (mouse) transcription inhibition; P51450; Drosophila S2 Gal4-RORgamma UAS-luciferase reporter, 20 h; Potency, µM (doses to about 53.6 µM), hits mostly inhibitors; actives 5.4% (n = 310,000); AID 2551; note: nearly all actives have a fitted effect of over 60% in size
# Target sequence (P51450 whole entry, looked up, the tested form may be a part): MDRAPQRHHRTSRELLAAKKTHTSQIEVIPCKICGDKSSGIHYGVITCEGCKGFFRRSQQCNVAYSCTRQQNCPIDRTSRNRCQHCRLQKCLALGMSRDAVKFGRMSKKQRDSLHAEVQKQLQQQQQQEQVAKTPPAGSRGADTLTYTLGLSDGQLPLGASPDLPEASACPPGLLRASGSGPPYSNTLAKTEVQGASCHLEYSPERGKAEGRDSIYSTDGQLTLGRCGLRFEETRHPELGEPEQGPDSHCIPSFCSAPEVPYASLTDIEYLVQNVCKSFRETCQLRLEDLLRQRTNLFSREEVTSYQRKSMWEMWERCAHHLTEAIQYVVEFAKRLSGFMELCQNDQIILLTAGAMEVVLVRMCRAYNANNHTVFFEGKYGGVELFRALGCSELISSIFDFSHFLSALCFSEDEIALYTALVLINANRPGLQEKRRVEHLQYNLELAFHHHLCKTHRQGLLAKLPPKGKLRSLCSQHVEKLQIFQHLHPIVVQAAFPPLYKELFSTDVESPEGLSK
#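 Stable Schneider cell line, Gal4 DNA-binding domain fused to ROR gamma, UAS-luciferase. Cmpd 1 hr RT → CuSO4 700 uM final → 20 hr RT → luciferase reagent 10 min → luminescence.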
# MCF10A rereplic: inducers of DNA re-replication in MCF 10A breast cells; Potency, µM (series often up to 46.1 µM), actives largely listed as activators; MCF 10A DNA re-replication, Hoechst nuclear intensity, 48 h; actives 2.9% (n = 350,000); note: nearly all actives have a fitted effect of over 50% in size
# Hits are given with their value; . = inactive; ? = inconclusive; / = no result given; [ ] = remark or other dose. Hits are enriched below; roughly 10% of the tested compounds scored in any of these assays. Calls come from the whole dose curve; as a rule, active = well fitted curve in the direction sought with a large enough effect; inconclusive = small, poorly fitted or top-dose-only effect, or another doubt; inactive = no such curve, though single readings can be large; an effect the other way counts as inactive or inconclusive.
SMILES,SW480 rereplic,Gal4-VP16 FLuc,ELG1 DNA repair,RORgamma inh,MCF10A rereplic
COc1c(O[C@@H]2O[C@H](CO)[C@@H](O)[C@H](O)[C@H]2O)cc2c(c1OC)-c1ccc(SC)c(=O)cc1C(NC(C)=O)CC2 (some centres undefined),?,/,.,/,.
Cc1cc(-c2ccccc2)nc2oc(C(=O)NN)c(N)c12,?,.,.,.,?
Clc1ccccc1-c1cncnc1NCc1cccs1,/,.,/,.,/
COc1cccc(-c2noc(C3CCCN(C(=O)CC(C)(C)C)C3)n2)c1 (centres undefined),.,.,.,.,0.461µM
Nc1ccccc1N=Cc1ccc(-c2cccc(Cl)c2)o1,?,13µM,?,?,?
COCCCNC(=O)CNC(=S)N(Cc1ccccc1)Cc1cccnc1,.,.,.,.,.
Cc1ccc(CC(=O)NCc2ccc(Cl)cc2)cc1,0.92µM,.,.,.,7.3µM
C/C(=N\NC(=O)c1ccc(NS(=O)(=O)c2cccs2)cc1)c1ccc(O)cc1O,?,.,?,.,?
CCOC(=O)CC(=O)CSc1nc2ccc(OC)cc2cc1C,?,?,.,.,.
O=C(CSc1nncn1-c1ccccc1F)NC1CC1,.,/,?,/,.
CSc1ccc(Cl)c(C(=O)N2CCOc3ccccc32)c1,?,.,9.2µM,.,.
COc1ccc(CCNC(=O)CSc2cn(Cc3cccc(C)c3)c3ccccc23)cc1OC,.,.,?,.,.
CCc1ccc(S(=O)(=O)Nc2cccc(C3OCCCO3)c2)cc1,.,.,12µM,?,.
O=C(/C=C/Nc1ccc(F)cc1Br)c1ccccc1,.,7.08µM,?,2.51µM,.
CC(C1CC1)N(Cc1ccccc1)C(=S)Nc1ccccc1 (centres undefined),.,?,.,11µM,.
O=C(O)c1cc(N2CCOCC2)nc2ccccc12,.,.,.,.,.
O=C(CSc1ccccc1C(=O)N1CCN(c2ccccc2)CC1)N1CCCC1,.,/,.,/,.
CCOc1ccccc1NC(=S)NCCCn1ccnc1,?,.,.,.,0.58µM
CCOc1cc2c(cc1O)C(=NOC)CC1C2CCC2(C)C(O)CCC12 (centres undefined),5.8µM,/,/,/,2.1µM
CC(C)C(NC(=O)c1ccc(C(C)(C)C)cc1)C(=O)NCC(c1ccccc1)N(C)C (centres undefined),.,.,.,.,.
CCC(=O)Nc1ccccc1C(=O)OCC(=O)c1ccc2ccccc2c1,.,.,.,?,.
CCCc1ccc(-c2ccc(F)c(N)c2)nc1,.,?,?,4.5µM,.
COCCN(C(=S)Nc1c(C)cc(C)cc1C)C(C)c1cccs1 (centres undefined),.,.,.,10µM,.
COc1cccc(C(=O)Nc2nnc(-c3ccc(F)cc3)o2)c1,.,1.8µM,.,5µM,.
COc1ccc(-c2sc3ccccc3c2-c2ccc(O)cc2)cc1,.,/,.,/,?
SMILES,SW480 rereplic,Gal4-VP16 FLuc,ELG1 DNA repair,RORgamma inh,MCF10A rereplic
CCOc1ccc(CCNC(=O)COC(=O)c2cc([N+](=O)[O-])ccc2N2CCOCC2)cc1OCC,.,.,18µM,.,.
CC1CCN(c2nc3ccc(C(=O)NCCCN4CCCCC4C)cc3s2)CC1 (centres undefined),21µM,.,?,.,.
CC(C)(C#N)NC(=O)C1CCCN1S(=O)(=O)c1ccc2ccccc2c1 (centres undefined),23.1µM,.,.,.,?
CO[C@H]1COC(=O)CCC[C@@H](C)[C@H](OC)COC(=O)[C@H]2CCCN2C(=O)C/C=C\[C@@H]1C,/,.[10 µM],/,.[10 µM],/
O=C(O)c1ccc(NS(=O)(=O)/C=C/c2ccccc2)cc1,.,.,.,.,.
CCC1=Nc2cc(C(=O)NCCN3CCOCC3)ccc2Sc2ccc(C)cc21,?,.,.,.,.
O[C@@](CCN1CCCCC1)(c1ccccc1)[C@@H]1C[C@H]2C=C[C@@H]1C2,/,.,/,.,/
CC(C)(C)N1C(=O)[C@@H]2[C@H]3C(=CC[C@H]2C1=O)C(=O)[C@H]1O[C@H]1[C@H]3O,/,?,/,1.4µM,/
CC(=O)Nc1ccc(S(=O)(=O)NCC2CC3CCC2C3)cc1 (centres undefined),.[1.84 µM],/,/,/,?
COc1ccc(S(=O)(=O)N2CCc3ccccc32)cc1C(=O)NCCc1ccccn1,.,.,18µM,.,.
O=C(O)c1ccc(N/N=C/c2ccc(-c3ccccc3)cc2)cc1,20.6µM,.,?,.,1.3µM
O=C(c1ccc(F)cc1F)N1CCN(c2n[nH]c(=O)[nH]c2=O)CC1,.,.[10 µM],.,.,.
Cn1ccc(C(=O)NC(=S)N2CCSCC2)n1,.,.,?,11.2µM,.
COC(=O)c1c(NC(=O)Cc2ccccc2)sc(C)c1C,.,.,.,.,.
N#Cc1ccc(-c2ccc(OCC(=O)Nc3cccnc3)cc2)cc1,.,.,15µM,.,.
COc1ccc(C(=O)Nc2ccc(Cl)c(S(=O)(=O)Nc3ccccc3OC)c2)cc1,.,?,?,.,.
C/C(=N\Nc1ccccc1C)c1cccnc1,.,.,.,.,.
CC(C)(C)C1CCC(=NNc2ncc(C(F)(F)F)cc2Cl)CC1 (centres undefined),?,11µM,.,28µM,?
COc1cc2c(cc1OC)CN(c1ccc(C(F)(F)F)cn1)CC2,?,.,?,?,16µM
CCCOC(=O)CN1C(=O)c2ccccc2C1=O,.,.,.,.,.
O=C(CSc1ncccn1)N1CCN(S(=O)(=O)c2ccccc2)CC1,.,.,.,.,.
Cn1c(C=O)c(C#CC(C)(C)O)c2ccccc21,.,/,.,/,.
COC(=O)c1nc2nc(C)cc(C(F)(F)F)n2n1,.,.,.,.,.
COc1ccccc1OCC(=O)Nc1cc(S(=O)(=O)N2CCOCC2)ccc1N1CCCCC1,.,/,26µM,/,.
C=CCNC(=S)NCC1COc2ccccc2O1 (centres undefined),.,.,.,11.2µM,.
SMILES,SW480 rereplic,Gal4-VP16 FLuc,ELG1 DNA repair,RORgamma inh,MCF10A rereplic
c1ccc(-c2nnc(-c3ccccc3)o2)cc1,.,.,?,.,.
Cc1cccc(Oc2ccc(NC(=O)C3=CC=CN4CCS(=O)(=O)N=C34)cc2)c1,.,/,.,/,.
Oc1ccc(O)c(-c2cnns2)c1,?,?,?,3.2µM,?
Cc1nc2ccc(NC(=O)c3cccs3)cc2c(=O)n1Cc1ccc(Cl)cc1,.,.[0.365 µM],7.3µM,?,.
CCO[C@@H]1OC(C(=O)NCc2ccccc2)=C[C@H](c2ccc(C(F)(F)F)cc2)[C@H]1CCCO,?,.,?,.,2.9µM
Cc1ccc(NC(=O)CCl)c(C)c1,?,.,?,.,?

# Screening results from PubChem.
